Inconclusive results are not listed. Where a call stands in place of a potency, no number is given. Active and inactive are the calls of the source. Calls follow the shape of the full dose curve.
Test: Natriuretic polypeptide receptor (hNpr1) antagonism - Pilot counterscreen GloSensor control cell line (AID 1347045)
Details: HEK293 cGMP GloSensor cells, SNP-stimulated luminescence, 20 min; series mostly up to 38.3 µM
Protocol: F. Fan, B. F. Binkowski, B. L. Butler, P. F. Stecha, M. K. Lewis, K. V. Wood, Novel genetically encoded biosensors using firefly luciferase. ACS Chem Biol 3, 346-351 (2008).
PROTOCOL TABLE (as described by Inglese J, Shamu CE and Guy RK. 2007)
SEQUENCE No. (e.g., 1, 2, 3, etc.); […] (e.g., Cells, Incubation, Reagent, etc.); VALUE and DESCRIPTION.
1. Cells. Seed 1500 HEK293 cGMP-sensor cells per well in 4uL into Greiner 1536-well white/solid bottom high base, TC plates.
2. Incubation. Incubate plated cells at 37C in 5% CO2, 95% RH overnight.
3. Reagent. Add 1uL per well GloSensor reagent from Promega (2% final concentration) or CO2 independent media vehicle control to respective columns of Greiner 1536-well plates.
4. Incubation. Incubate plated cells at room temperature for 2 h, protect from light.
5. Compounds. Library compounds and DMSO vehicle control added at 23nL per well, transferred by Pin Tool.
6. Incubation. Incubate plated cells for 30 min. at room temperature, protect from light.
7. Detector. GloSensor baseline pre-read luminescence measured using CCD-based camera (Viewlux).
8. Compound. Add 1uL of sodium nitroprusside (SNP) to 50 uM final concentration to stimulate soluble guanylyl cyclase (GC) or CO2 independent media as vehicle control.
9. Incubation. Incubate treated cells at room temperature for 20 min., protect from light.
10. Detector. GloSensor post-SNP luminescence measured using CCD-based camera (Viewlux).
NOTES (numbers refer to Sequence numbers above; values are from representative experiments)
1. HEK293 cells expressing GIP/pGS-40F were grown to 85-95% confluence (48-72 h) in T175 culture flasks (CO2 independent media supplemented with 10% FBS, 1% Pen/Strep antibiotics, and 1 ug/mL puromycin). Trypsinize and harvest cells from T175 culture flasks and filter through 40 um cell strainer. Cells counted with Invitrogen Countess (30,000,000 - 50,000,000 cells/flask).
2. Cells incubated for 24 h. at 37C in 95% RH incubator with metal lid having gas-exchange holes.
3. Prepare GloSensor Reagent (Promega): Reconstitute GloSensor luciferase substrate by adding 8.2mL Hepes buffer to 250mg substrate, mix well, protect from light and stored at -80C. Prepare a fresh 12% GloSensor solution in CO2 independent supplemented plating media (see above). Mix well and store at ambient temperature, protected from light. 1uL 12% GloSensor Luciferase Reagent added (2% final concentration) to respective columns of 9 x 1536-well Greiner plate with BioRaptr, 1uL CO2 independent plating media added to respective columns as vehicle control with BioRaptr.
4. Cells incubated for 2 h. at ambient temperature, protected from light with metal lid having gas-exchange holes.
5. 23nL of LOPAC128 library compounds (7 plates) or DMSO vehicle control transferred to 9 Greiner white/solid bottom high base, TC plates in 7 interplate 1:5 titrations (see Yasgar, A. et al. 2008) with Pintool. Two of the 9 plates are DMSO-only in compound field at beginning and end of compound library-treated plates.
6. Cells incubated for 30-50 min. at ambient temperature protected from light with metal lid having gas-exchange holes.
7. Read GloSensor + Antagonist/Compound baseline Luminescence on the ViewLux [Exposure, 30 s; Gain, High; Speed, Slow; Binning, 2X]
8. SNP solution prepared at 500 mM (in H2O) stock concentration. From this a working dilution was prepared at 300 uM in CO2 Independent media. 1uL of 300 uM SNP (50 uM final concentration) or CO2 Independent media vehicle control dispensed into respective columns of 9 x Greiner 1536-well white/solid bottom, tissue culture plates with BioRaptr.
9. Cells incubated for 20 min. at ambient temperature, protected from light with metal lid having gas-exchange holes.
10. Read final luminescence on the ViewLux. [Exposure, 30 s; Gain, High; Speed, Slow; Binning, 2X.]
[…]
With `C=C(C)C1CC=C(C(=O)O)CC1` (stereo not given) the Potency was “inactive”. For `CCC1(O)CC2CN(CCc3c([nH]c4ccccc34)[C@@](C(=O)OC)(c3cc4c(cc3OC)N(C=O)C3[C@]45CCN4CC=C[C@@](CC)([C@@H](OC(C)=O)[C@]3(O)C(=O)OC)[C@H]45)C2)C1` (stereo not given in full), the Potency was “inactive”. For `c1ccc2nc(C3=NCCN3)ccc2c1`, the Potency was “inactive”. For `Nc1nc2c(cnn2CCc2ccccc2)c2nc(-c3ccco3)nn12`, the Potency was “inactive”. For `O=C(O)CCC/C=C\C[C@@H]1[C@@H](/C=C/[C@H](O)C2Cc3ccccc3C2)[C@@H](F)C[C@@H]1O`, the Potency was “inactive”. With `CNc1cc(NS(=O)(=O)c2ccc(N)cc2)nc(NC)n1` the Potency was “inactive”. With `CN1CCCC1CCOC(C)(c1ccccc1)c1ccc(Cl)cc1` (stereo not given) the Potency was “inactive”. In the case of `O=C(O)C1=CCCNC1`, the Potency is reported as “inactive”. In the case of `CN1CCc2cc(Cl)c(O)cc2[C@@H](c2ccccc2)C1`, the Potency is reported as “inactive”. For `CCCCCCCCCCC/C=C\C(C)(C)/C=C\CCCC(=O)O`, the Potency was “inactive”. For `O=C(O)[C@H]1NCCC[C@H]1C(=O)O`, the Potency was “inactive”. In the case of `NC1CONC1=O` (stereo not given), the Potency is reported as “inactive”. In the case of `Nc1nc2ccc(Cl)cc2c2nc(-c3ccco3)nn12`, the Potency is reported as “inactive”. In the case of `CCCn1c(=O)c2[nH]c(-c3ccc(S(=O)(=O)O)cc3)nc2n(CCC)c1=O`, the Potency is reported as “inactive”. In the case of `C[C@]12C=CC(=O)C=C1CC[C@@H]1C2=CC[C@]2(C)[C@@H](C(=O)CN3CCN(c4cc(N5CCCC5)nc(N5CCCC5)n4)CC3)CC[C@@H]12`, the Potency is reported as “inactive”. For `Cc1ccc([N+](=O)[O-])cc1S(=O)(=O)N(C)C`, the Potency was “inactive”. For `CCCn1c(=O)c2[nH]c(C3CCCC3)nc2n(CCC)c1=O`, the Potency was “inactive”. With `CC(N)(Cc1ccc(O)cc1)C(=O)O` (stereo not given) the Potency was “inactive”. In the case of `Cc1nc2n(c(=O)c1CCN1CCC(c3noc4cc(F)ccc34)CC1)CCCC2O` (stereo not given), the Potency is reported as “inactive”. In the case of `C=CC[C@H](N)C(=O)O`, the Potency is reported as “inactive”. With `NC1(C(=O)O)CCCCC1` the Potency was “inactive”. With `OCC1NCC(O)C(O)C1O` (stereo not given) the Potency was “inactive”. For `NC1(C(=O)O)CC1`, the Potency was “inactive”. For `CC(C)(C)NCC(O)COc1cccc2[nH]c(=O)[nH]c12` (stereo not given), the Potency was “inactive”. With `CC(C)(C)c1cc(/C=C(\C#N)C(N)=S)cc(C(C)(C)C)c1O` the Potency was 1.17 µM (active). In the case of `Nc1ncnc2c1ncn2C1CCCO1` (stereo not given), the Potency is reported as “inactive”. With `O=C1C2C=CC=CC2=NC(=S)N1CCN1CCC(=C(c2ccc(F)cc2)c2ccc(F)cc2)CC1` (stereo not given) the Potency was “inactive”. With `CCCCCCCC/C=C\CCCCCCCC(=O)NCCc1ccc(O)c(O)c1` the Potency was “inactive”. For `C#CCn1c(=O)c2c(ncn2C)n(C)c1=O`, the Potency was “inactive”. With `Cn1c(=O)c2[nH]c(C3CCCC3)nc2n(C)c1=O` the Potency was “inactive”. With `O=c1[nH]c2ccccc2c2ccccc12` the Potency was “inactive”. With `COc1cc([C@@H]2c3cc4c(cc3[C@H](O)C3COC(=O)[C@@H]32)OCO4)cc(OC)c1OC` (stereo not given in full) the Potency was “inactive”. With `N=C(N)c1ccc(N)cc1` the Potency was “inactive”. For `C[C@@H](NCCc1ccc(O)cc1)[C@@H](O)c1ccc(O)cc1`, the Potency was “inactive”. In the case of `COC(=O)[C@H](NC(=O)c1cc(-c2ccccc2)nc2ccccc12)c1ccccc1`, the Potency is reported as “inactive”. With `COc1ccc2c(c1)CCC1C2CC[C@@]2(C)C1CC[C@@H]2NCCCCCCN1C(=O)C=CC1=O` (stereo not given in full) the Potency was “inactive”. For `O=C(O)C1CN(CCCP(=O)(O)O)CCN1` (stereo not given), the Potency was “inactive”. With `CCN(CC)CCCCCCCCOC(=O)c1cc(OC)c(OC)c(OC)c1` the Potency was “inactive”. With `CC(C)Cn1c(=O)n(C)c(=O)c2[nH]cnc21` the Potency was “inactive”. With `O=c1[nH]c2cc(Cl)ccc2c(O)c1-c1ccc(Oc2ccccc2)cc1` the Potency was “inactive”.
Potency is read from the fitted curve at half-maximal effect.
